The full ranking holds about 18,000 sequences; the median of “TetR repression strength (sort-seq, GFP reporter)” is about 0.23, and the highest 2% start at about 0.68. Only a selection was taken, and the highest values are over-represented in it overall.
molecular target: TetR (class B, Tn10) (UniProt P04483); assay: TetR repression strength (sort-seq, GFP reporter) (relative to tetO2 = 1); higher = stronger repression; conditions: E. coli
Outline: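 Repression strength is the top bin index plus one minus the read-weighted mean bin, relative to the unaltered operator's value. A low-copy library in E. coli SIG10-MAX randomized eight operator positions between a constitutive promoter and sfGFP, with TetR expressed constitutively; cells grew 5 h at 37 °C in LB with 50 µg/mL chloramphenicol and 10^6 were FACS-sorted into 13 bins that were each Illumina-sequenced. Three independent transformations were averaged, keeping only members with ≥30 reads in all replicates and CV ≤0.5.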

TetR (class B, Tn10), sequence (P04483 whole entry): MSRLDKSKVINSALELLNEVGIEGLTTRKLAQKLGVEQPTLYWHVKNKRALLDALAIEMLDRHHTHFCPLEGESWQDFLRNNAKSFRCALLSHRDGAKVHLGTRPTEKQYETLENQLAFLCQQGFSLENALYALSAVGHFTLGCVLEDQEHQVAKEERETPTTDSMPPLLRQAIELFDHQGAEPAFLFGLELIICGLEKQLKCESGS

| Sequence | TetR repression strength |
| --- | --- |
| TCCCTATCAGTTACCGAGA | 0.663 |
| TCCCACATAGTATGTGAGA | 1.23 |
| TCCCTTTAAGTTCTCGAGA | 0.271 |
| TCCCGACTAGTAACTGAGA | 0.613 |
| TCCCGGAGAGTATGCGAGA | 0.159 |
| TCCCGGACAGTCCGTGAGA | 0.196 |
| TCCCCACGAGTGGATGAGA | 0.382 |
| TCCCTTAGAGTGAGGGAGA | 0.0732 |
| TCCCTATCAGTGGGGGAGA | 0.378 |
| TCCCTTTCAGTGAGTGAGA | 0.488 |
| TCCCGGCCAGTTAGAGAGA | 0.129 |
| TCCCCTTGAGTGTAAGAGA | 0.558 |
| TCCCAGCCAGTTATGGAGA | 0.169 |
| TCCCTGAGAGTCGTGGAGA | 0.239 |
| TCCCTATCAGTGGCAGAGA | 0.771 |
| TCCCGCTAAGTCCGGGAGA | 0.188 |
| TCCCTCTCAGTGATGGAGA | 0.546 |
| TCCCATGCAGTTTGGGAGA | 1.07 |
| TCCCCAACAGTGTTGGAGA | 0.292 |

| Sequence | TetR repression strength |
| --- | --- |
| TCCCAGGCAGTCGGCGAGA | 0.25 |
| TCCCTATCAGTGAAGGAGA | 0.51 |
| TCCCGTCAAGTGCATGAGA | 0.315 |
| TCCCAGTGAGTCGCAGAGA | 0.0941 |
| TCCCTAACAGTGACAGAGA | 0.559 |
| TCCCGAGAAGTGATAGAGA | 0.425 |
| TCCCTATCAGTGCGAGAGA | 0.452 |
| TCCCCTCAAGTTAGCGAGA | 0.742 |
| TCCCGAGGAGTTAAGGAGA | 0.295 |
| TCCCACTCAGTGATAGAGA | 0.701 |
| TCCCGTTGAGTTTCTGAGA | 0.744 |
| TCCCGGAGAGTTAATGAGA | 0.225 |
| TCCCATCCAGTGGGGGAGA | 0.175 |
| TCCCATATAGTTTAGGAGA | 0.0773 |
| TCCCTGCTAGTGGCAGAGA | 0.119 |
| TCCCGTCGAGTTCCGGAGA | 0.977 |
| TCCCACGGAGTCTGGGAGA | 0.0855 |
| TCCCCACGAGTTCAGGAGA | 0.271 |
| TCCCTAGTAGTACTGGAGA | 0.176 |

| Sequence | TetR repression strength |
| --- | --- |
| TCCCTGGGAGTTAGTGAGA | 0.146 |
| TCCCTTGCAGTACATGAGA | 0.298 |
| TCCCGTGTAGTAAGTGAGA | 0.313 |
| TCCCTGTTAGTGTGTGAGA | 0.138 |
| TCCCGGGTAGTTAGTGAGA | 0.166 |
| TCCCCTCGAGTTGGGGAGA | 0.121 |
| TCCCATTCAGTCTTTGAGA | 0.228 |
| TCCCTCGTAGTGTTTGAGA | 0.362 |
| TCCCTAGAAGTGACGGAGA | 0.153 |
| TCCCTAGTAGTAGCTGAGA | 0.307 |
| TCCCGGATAGTATGAGAGA | 0.24 |
| TCCCGTATAGTCTGTGAGA | 0.0605 |
| TCCCCGCTAGTTAAGGAGA | 0.755 |
| TCCCCACCAGTCAATGAGA | 0.315 |
| TCCCCACCAGTGAGGGAGA | 0.933 |
| TCCCAGTTAGTCTTTGAGA | 0.334 |
| TCCCTCGGAGTCTGAGAGA | 1.02 |
| TCCCAACTAGTCGACGAGA | 0.701 |

Reference: a collection of fitness landscapes (doi:10.1038/s41467-024-54723-y)
